# PubChem BioAssay
# Tested on: Human papillomavirus type 1a E7 protein (residues 1-88)
# Assay: HPV1a E7 small-molecule binders, primary screen, biochemical, small-molecule microarray, residues 1-88, 635 nm (AID 1129)
# Conditions: small-molecule microarray binding, fluorescence 635 nm; higher = more signal
row,Compound,composite z-score
1,O=C1O[C@H](c2ccccc2)[C@H](c2ccccc2)N2[C@H]1[C@@H](C(=O)Nc1nc3ccccc3s1)[C@]1(C(=O)Nc3ccc(C#CCCO)cc31)[C@H]2c1ccc(OCCO)cc1,1.18
2,C=CCOC(=O)[C@H]1[C@@H]2C(=O)O[C@@H](c3ccccc3)[C@@H](c3ccccc3)N2[C@@H](c2ccc(OCCOC(=O)[C@@H]3C[C@@H]4C(=O)N[C@@H](CCCC[N+](C)(C)C)C(=O)N4[C@@H]3c3ccc(O)cc3)cc2)[C@]12C(=O)Nc1ccccc12,1.2
3,COCCCN1C(=O)[C@@]2(Cc3ccccc31)c1ccccc1C(=O)N(Cc1ccccc1C(F)(F)F)[C@H]2c1ccc(CO)cc1,0.439
4,COc1cc2c(cc1OC)CN(C(=O)[C@@H]1[C@H]3C(=O)O[C@H](c4ccccc4)[C@H](c4ccccc4)N3[C@H](c3ccc(O)cc3)[C@@]13C(=O)Nc1ccc(C#CC4(O)CCCCCC4)cc13)CC2,1.25
5,COCCOC(=O)N1C(=O)[C@@]2(c3ccccc31)[C@H](c1ccccc1OCCO)N1[C@H](c3ccccc3)[C@H](c3ccccc3)OC(=O)[C@H]1[C@@H]2C(=O)Nc1nc2ccccc2s1,1.19
6,C=C[C@H](COC(C)=O)N(C(=O)OC(C)(C)C)S(=O)(=O)c1ccc(Br)cc1,0.851
7,COc1cc(CO)cc(I)c1O[C@H]1C=C(C(=O)NCCO)C[C@@H](N(CCN2CCOCC2)C(=O)C2CCOC2)[C@@H]1O (some centres undefined),-0.233
8,COC(=O)[C@@]1(Cc2ccc(F)cc2)[C@H]2c3cc(C(=O)N4CCCC4)n(Cc4ccc(C)o4)c3C[C@H]2CN1C(=O)c1ccccc1,1.07
9,C=CCN1C(=O)[C@]2(O[C@H](CCO)[C@@H]([Si](C)(C)c3ccc(OC)cc3)[C@@H]2C)c2cc(N3C(=O)c4cccc5cccc3c45)ccc21,0.98
10,C=CCN1C(=O)[C@]2(O[C@H](CCO)[C@@H]([Si](C)(C)c3ccc(OC)cc3)[C@@H]2C)c2cc(N3CCCCC3=O)ccc21,1.2
11,CN1C(=O)C2C=CC(C(O)c3ccc(-c4ccccc4)s3)N(N(c3ccccc3)c3ccccc3)C2C1=O (centres undefined),0.628
12,COc1cc(OC)c(C(O)C2C=CC3C(=O)NC(=O)C3N2Nc2ccc(Cl)cc2Cl)cc1Br (centres undefined),1.22
13,CCOC(=O)C[C@H]1[C@H](OC(=O)c2cc3ccccc3oc2=O)[C@@H](NC(=O)Cc2ccc(OC)cc2)c2cc(OCCCO)ccc2N1C(=O)c1ccccc1,0.376
14,COc1ccc(C(O)C2C=CC3C(=O)N(c4ccccc4)C(=O)C3N2Nc2ccccc2F)cc1OCc1ccccc1 (centres undefined),1.22
15,CN1C(=O)C2C=CC(C(O)Cc3ccccc3)N(Nc3ccccc3)C2C1=O (centres undefined),0.257
16,O=C1O[C@H](c2ccccc2)[C@H](c2ccccc2)N2[C@H]1[C@@H](C(=O)Nc1nc3ccccc3s1)[C@]1(C(=O)Nc3ccc(C#CC4(O)CCCCCC4)cc31)[C@H]2c1ccc(OCCO)cc1,1.14
17,C[N+](C)(C)CCCC[C@@H]1NC(=O)[C@@H]2C[C@H](C(=O)NCCCCCN)[C@H](c3cccc(OCCO)c3)N2C1=O,0.935
18,CCCCCCC#C[Si](O[C@H](c1ccccc1)c1cn([C@H](CO)Cc2ccccc2)nn1)(C(C)C)C(C)C,-0.116
19,COC(=O)[C@@]1(Cc2ccc(F)cc2)[C@@H]2[C@@H](CC(=O)[C@H]2CC(=O)C(=O)N(C)C)CN1C(=O)c1ccccc1,1.24
20,C#CCN(CC=C(C)C)[C@H](CO)c1ccccc1,0.729
21,CCc1oc(CC[C@@H](CO)NC(=O)NCCn2cc(C3(O)CCCCC3)nn2)c(C(=O)OC)c1C(=O)OC,0.687
22,C#CCN(Cc1ccccc1Br)C(/C=C/c1ccccc1)CO (centres undefined),-0.265
23,C#CCNC(=O)[C@H](Cc1ccccc1)NC(=O)CCC(=O)O,-0.912
24,C[C@@]1([C@@H](NC(=O)c2ccccc2)c2ccc(-c3ccccc3)cc2)C[C@H]1C1CCCCC1,-0.202
25,CC(C)C(=C=CC[C@@H](O)c1ccccc1OCCO)CCO,0.43
26,O=C(c1ccccc1)N1Cc2ccccc2[C@@H]2OC(c3ccc(OCCCO)cc3)=N[C@]2(Cc2ccccc2)C1=O,1.19
27,CC(C)C(CO)N1C(=O)[C@@H]2[C@H]3C(=O)OCC=C[C@H]3OC23C=CCN(C(C)C)C(=O)[C@@H]13 (some centres undefined),-0.349
28,CN(C)C(=O)[C@@]1(Cc2ccccc2)N=C(c2ccc(OCCCO)cc2)O[C@H]1c1ccccc1N=[N+]=[N-],1.25
29,C=C/C=C/[C@H]1C(=C)CN([C@@H](Cc2ccccc2)C(=O)OC)[C@@H]1[C@H](O)Cc1ccccc1,-0.748
